In PubChem BioAssay AID1159580 (chemical genetic matrix, 2015):
About 2,000 (36%) of roughly 5,500 compounds were called active. About 18% were inconclusive and are not listed. Cut-off read from the data, not from the text of the source: active = normalized growth mostly below about 0.91 (no sharp cut-off); inconclusive = no clear call, values can overlap the other calls; inactive = mostly above about 0.92. The list shows a part of the results.

Experiment: chemical genetic growth profiling, strain panel (AID 1159580);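 note: tested at 20 µM; growth read once vehicle control cultures reached saturation at 30 °C; 1 = growth at the plate median or of vehicle wells; lower values mean less growth of the strain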
Conditions: S. cerevisiae deletion strains, growth OD

Measured: normalized growth

O=c1c(O)cccc2cc(O)c(O)c(O)c12
active: locus YJR075W, strain HOC1, active compounds read low 0.82 | locus YKL009W, strain mrt4, active compounds read low 0.345 | locus YKL068W, active compounds read low 0.928 | locus YKL085W, strain MDH1 (second series), active compounds read low 0.818 | locus YKL085W, strain MDH1, active compounds read low 0.818 | locus YKL160W, strain elf1, active compounds read low 0.853 | locus YKR001C, strain vps1, active compounds read low 0.818 | locus YKR026C, strain gcn3, active compounds read low 0.915 | locus YLL001W, strain dnm1, active compounds read low 0.699 | locus YLL026W, active compounds read low 0.841 | locus YLL041C, strain sdh2, active compounds read low 0.902 | locus YLR027C, strain aat2, active compounds read low 0.815 | locus YLR039C, strain RIC1, active compounds read low 0.481 | locus YLR058C, strain SHM2, active compounds read low 0.22 | locus YLR113W, strain HOG1, active compounds read low 0.51 | locus YLR221C, strain rsa3, active compounds read low 0.78 | locus YLR258W, strain gsy2, active compounds read low 0.83 | locus YLR262C, strain YPT6 (second series), active compounds read low 0.485 | locus YLR268W, strain sec22, active compounds read low 0.515 | locus YLR320W, strain mms22, active compounds read low 0.595 | locus YLR330W, strain CHS5, active compounds read low 0.852 | locus YLR342W, strain FKS1 (second series), active compounds read low 0.564 | locus YLR342W, strain FKS1, active compounds read low 0.764 | locus YLR357W, strain rsc2, active compounds read low 0.632 | locus YLR370C, strain arc18, active compounds read low 0.656 | locus YLR371W, strain rom2, active compounds read low 0.746 | locus YLR384C, strain iki3, active compounds read low 0.799 | locus YLR418C, strain cdc73, active compounds read low 0.458 | locus YML016C, strain PPZ1, active compounds read low 0.583 | locus YML032C, strain rad52, active compounds read low 0.522 | locus YML120C, strain ndi1, active compounds read low 0.0997 | locus YML124C, strain tub3, active compounds read low 0.839 | locus YMR058W, strain fet3, active compounds read low 0.179 | locus YMR129W, active compounds read low 0.919 | locus YMR205C, strain PFK2, active compounds read low 0.511 | locus YMR223W, strain ubp8, active compounds read low 0.838 | locus YMR231W, strain pep5, active compounds read low 0.183 | locus YMR307W, strain GAS1, active compounds read low 0.586 | locus YNL067W, strain RPL9B, active compounds read low 0.699 | locus YNL071W, strain lat1, active compounds read low 0.833 | locus YNL153C, strain GIM3, active compounds read low 0.511 | locus YNL183C, strain NPR1, active compounds read low 0.66 | locus YNL209W, strain ssb2, active compounds read low 0.398 | locus YNL233W, strain BNI4, active compounds read low 0.741 | locus YNL248C, strain rpa49, active compounds read low 0.811 | locus YNL250W, strain rad50, active compounds read low 0.76 | locus YNL271C, strain bni1, active compounds read low 0.841 | locus YNL322C, strain KRE1 (second series), active compounds read low 0.237 | locus YNR049C, strain mso1, active compounds read low 0.898 | locus YNR052C, strain pop2, active compounds read low 0.185 | locus YOL006C, strain TOP1, active compounds read low 0.423 | locus YOL147C, strain pex11, active compounds read low 0.689 | locus YOR001W, strain rrp6, active compounds read low 0.686 | locus YOR061W, strain CKA2, active compounds read low 0.734 | locus YOR069W, strain VPS5, active compounds read low 0.775 | locus YOR070C, strain gyp1, active compounds read low 0.901 | locus YOR080W, strain dia2, active compounds read low 0.553 | locus YOR083W, strain WHI5, active compounds read low 0.737 | locus YOR106W, strain vam3, active compounds read low 0.367 | locus YOR144C, strain elg1, active compounds read low 0.545 | locus YOR184W, strain ser1, active compounds read low 0.636 | locus YOR231W, strain MKK1, active compounds read low 0.665 | locus YOR265W, strain rbl2, active compounds read low 0.871 | locus YOR270C, strain vph1, active compounds read low 0.16 | locus YOR290C, strain snf2, active compounds read low 0.105 | locus YPL051W, strain arl3, active compounds read low 0.525 | locus YPL078C, strain atp4, active compounds read low 0.284 | locus YPL106C, strain sse1, active compounds read low 0.747 | locus YPL240C, strain hsp82, active compounds read low 0.864 | locus YPL241C, strain CIN2, active compounds read low 0.841 | locus YPL256C, strain CLN2, active compounds read low 0.601 | locus YPR141C, strain kar3, active compounds read low 0.607 | locus YPR163C, strain tif3, active compounds read low 0.884 | locus YPR167C, strain met16, active compounds read low 0.871 | strain wtn01, active compounds read low 0.761
inactive: locus YKR091W, strain srl3, active compounds read low 0.939 | locus YLR102C, strain apc9, active compounds read low 1.02 | locus YMR078C, strain ctf18, active compounds read low 0.971 | locus YMR125W, strain sto1, active compounds read low 0.955 | locus YNL298W, strain CLA4, active compounds read low 0.969 | locus YNL307C, strain MCK1, active compounds read low 0.959 | locus YOL012C, strain htz1 0.272 | locus YOR136W, strain idh2, active compounds read low 0.925 | locus YOR316C, strain cot1, active compounds read low 1 | locus YPR119W, strain clb2, active compounds read low 1.01
